Compound activity: PubChem BioAssay, The Scripps Research Institute Molecular Screening Center
hcDAF12 agonist = activates DAF-12 receptor from parasite H. contortus; activation, % at 6.8 µM; HEK293 hcDAF-12 lit1-tk-luc reporter, luminescence; 0% DMSO, 100% Δ7-dafachronic acid; AID 652067; 370,000 tested, 1.4% active;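 active = activation above the mean of all tested compounds plus 3 SD, cut at about 5.5% in these data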;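 note: 100% = response to 3 µM Δ7-dafachronic acid high control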
ssDAF12 agonist = S. stercoralis DAF-12 activation, primary screen | 370,000 tested, 1% active | AID 652126 | HEK293 ssDAF-12/GRIP1 lit1-tk-luc reporter, luminescence; % of 3 µM dafachronic acid response | activation, % at 6.8 µM;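 active = activation above the mean over all tested compounds plus 3 SD, cut at about 0.9% in these data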;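 note: 0% = DMSO-only wells and 100% = 3 µM delta7-dafachronic acid wells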
DAX1 inh-1 = NR0B1 (DAX1) inhibition | HEK293 Gal4-DAX1 luciferase reporter, luminescence | P51843 | AID 504766 | inhibition, % at 6.75 µM | 340,000 tested, 0.99% active;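 active = inhibition above the mean over all tested compounds plus 3 SD, cut at about 4.2% in these data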;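 note: 0% = DAX1-transfected cells with DMSO and 100% = empty-vector control cells with DMSO; inhibition shows as a rise in luminescence from relieved DAX1 repression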
Target sequence (P51843 207-470 limits assumed): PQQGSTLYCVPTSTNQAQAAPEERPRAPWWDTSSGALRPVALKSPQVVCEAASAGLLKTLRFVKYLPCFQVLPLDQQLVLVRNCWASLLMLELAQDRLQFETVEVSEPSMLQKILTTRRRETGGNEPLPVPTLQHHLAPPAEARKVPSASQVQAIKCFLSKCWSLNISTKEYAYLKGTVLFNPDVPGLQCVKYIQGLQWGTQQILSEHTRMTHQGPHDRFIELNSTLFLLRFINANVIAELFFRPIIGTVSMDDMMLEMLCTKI
hgDAF12 agonist = hgDAF-12 agonism, primary luciferase screen; HEK293 GAL4-hgDAF12 UAS-luciferase reporter, agonist luminescence; normalized to butyrate control; activation, % at 6.8 µM; 370,000 tested, 1.8% active; AID 687014;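 active = activation above a cutoff set at the mean of all screened compounds plus 3 SD, cut at about 10% in these data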;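 note: 0% = DMSO wells and 100% = sodium butyrate wells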
DAX1 inh-2 = DAX1 (NR0B1) inhibition, primary screen. inhibition, % at 6.8 µM. HEK293T StAR-luciferase reporter, SF-1/DAX-1 repression relief. 370,000 tested, 1.1% active;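 active = inhibition above the mean over all tested compounds plus 3 SD, cut at about 3.6% in these data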;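 note: 0% = DAX-1 cells with DMSO and 100% = cells lacking DAX-1 with DMSO; higher inhibition means more luminescence from relief of DAX-1 repression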
* marks the source's active call; other numbers are inactive results; x = not tested or not shown. An excerpt weighted towards active compounds, which were near 4.1% of everything screened.

SMILES	hcDAF12 agonist	ssDAF12 agonist	DAX1 inh-1	hgDAF12 agonist	DAX1 inh-2
O=C(N/N=C\c1ccccc1)c1ccccc1-n1cccc1	4.0	1.2*	1.8	3.3	-0.6
CC(C)NC(=O)c1ccc(NC(=O)CC2SC(N3CCCCC3)=NC2=O)cc1 (configuration not stated)	2.4	1.7*	0.6	-4.0	-0.9
O=C(Cc1c(F)cccc1Cl)NCc1cccnc1	5.6*	-0.4	0.6	3.3	0.0
O=C(Cn1cnc2ccccc2c1=O)N1CCN(Cc2ccc(F)cc2)CC1	-0.4	-0.8	x	-0.5	-0.8
O=[N+]([O-])c1ccc(OC2OCC(O)C(O)C2O)cc1 (configuration not stated)	0.4	-0.6	x	-0.2	-0.8
COC(=O)c1ccc(N=Nc2ccccc2)cc1	1.0	-0.6	0.2	5.4	2.4
CC(=O)c1cnc(Nc2ccc(C)cc2)s1	0.8	-1.3	4.7*	9.1	1.8
O=C1Nc2ccccc2S/C1=C/c1cccs1	4.5	1.3*	2.5	6.5	0.1
O=C(OC(c1ccccc1)c1nccc2ccccc12)c1ccccc1 (configuration not stated)	-6.1	-2.8	1.2	-16.8	-5.1
CSC(=NC#N)N1CCN(C(=NC#N)SC)CC1	-0.4	-0.1	4.7*	0.8	-0.8
CCOC(=O)c1ccc(N/C=C/C(=O)c2ccccc2)cc1	0.7	-0.8	2.2	12.0*	1.1
CC(C)[C@H](NC(=O)c1ccc(Cl)cc1Cl)C(=O)N1CCC[C@H]1C(=O)NCc1ccccc1	0.0	-0.9	x	1.9	0.0
COc1ccc(-c2c(C(=O)c3ccc(Br)cc3)[nH]c(N)c2C(=O)NCCc2c[nH]c3ccccc23)cc1OC	-1.8	-0.9	x	2.0	-1.2
Nc1ccc(C(=O)OCCc2ccccc2)cc1	1.9	0.0	5.1*	12.8*	1.0
C/C(=N\NC(=O)c1nnn(-c2nonc2N)c1CN1CCc2ccccc21)c1ccccc1O	5.6*	-0.8	0.2	0.0	-0.2
c1coc(CSc2ncnc3c2oc2ccccc23)c1	2.7	0.2	5.7*	5.0	0.3
C/C(=N/NC(=O)c1cccs1)c1ccc(NC(=O)COc2ccc(Cl)cc2)cc1	4.0	0.1	4.7*	11.9*	2.0
CCC[C@@H](/C=C/C(=O)OC(C)(C)C)Sc1ccc(N)cc1	-1.0	0.3	x	7.0	0.5
Cc1ccc2c(c1)N(CCCC(=O)NCc1c(F)cccc1F)C(=O)CO2	-2.1	-1.5	x	3.3	-1.5
CCC(C)NC(=O)CN1C(=O)C2CCCCN2C(=O)c2ccccc21 (configuration not stated)	-0.4	-1.2	x	-1.1	-0.1
CCc1c(C)nc2cc(-c3cccc(Br)c3)[nH]n2c1=O	6.4*	1.0*	2.5	7.0	0.5
O=C(c1cc2ccccc2oc1=O)N(Cc1cccs1)C1CCS(=O)(=O)C1 (configuration not stated)	5.8*	0.6	1.4	7.4	1.1
CC(C)CC(=O)N/C(N)=N/c1nc2ccccc2o1	3.2	-0.6	5.3*	8.8	1.7
CCOC(=O)C1=C(N)c2ccccc2CC1C1CCCC1 (configuration not stated)	-0.4	-1.6	0.5	1.8	0.4
COc1ccc(C)cc1S(=O)(=O)NCC(c1ccc2c(c1)OCO2)N1CCN(C)CC1 (configuration not stated)	-0.9	-0.5	0.7	-1.7	3.7*
SMILES	hcDAF12 agonist	ssDAF12 agonist	DAX1 inh-1	hgDAF12 agonist	DAX1 inh-2
CCOc1ccccc1/C=N/Nc1ccc(Cl)nn1	0.4	1.0*	0.6	-0.8	-0.2
O=C(N/N=C\c1ccc(F)cc1)c1csnn1	1.4	-0.7	2.5	13.1*	2.0
C=CCn1c(Cc2cccs2)nnc1SCC(=O)Nc1ccc(C)cc1	-2.6	-1.5	x	-2.4	-0.5
CCOc1cc2c(cc1O)C(=NOC)CC1C2CCC2(C)C(O)CCC12 (configuration not stated)	0.9	-0.9	0.9	-5.6	4.3*
O=C(Nc1cc(Cl)ccc1Cl)c1ccc(-c2ccccc2)cc1	1.5	-0.1	-0.6	0.3	0.8
COC(=O)C1=C(C)N(C)C(=NCc2ccccc2C(F)(F)F)NC1c1ccc(F)cc1 (configuration not stated)	2.2	-1.4	x	3.1	-1.5
O=C(c1cc(-c2ccc(O)cc2)on1)N1CCN(c2ccc(F)cc2)CC1	-1.1	-1.2	-1.0	1.8	-0.9
O=C(NCCc1c[nH]c2ccccc12)OCc1cn(Cc2cccc(F)c2F)nn1	-3.0	-1.2	x	-0.4	0.9
O=C(OCCN1CCN(C2CN(Cc3cn(Cc4ccccc4F)nn3)S(=O)(=O)C2)CC1)c1cc2ccccc2o1 (configuration not stated)	-1.7	-0.6	x	3.2	-0.3
Cc1ccc(C)c(NC(=O)Cn2nnc(-c3ccncc3)n2)c1	4.4	-0.8	x	-0.4	0.8
Cc1cccc(C(=O)Nc2nnc(-c3ccco3)o2)c1	1.6	-1.5	-0.1	2.5	0.5
C[C@@H]1CN([C@@H](C)CO)C(=O)CCCn2cc(nn2)CO[C@H]1CN(C)C(=O)Nc1ccc(C(F)(F)F)cc1	-1.4	-1.1	x	1.7	-0.8
O=C(NCCc1ccccc1)c1cnc2n(c1=O)CCS2	2.0	1.3*	1.9	7.8	2.3
CCOc1ccc(/C=C/C(=O)CCC(=O)O)cc1	0.9	-1.8	5.8*	2.8	2.6
Cc1oncc1C(=O)Nc1ccc(C(F)(F)F)cc1	0.5	-0.6	-1.3	10.0	4.3*
O=C(c1ccccc1OCc1ccccc1)N(Cc1ccccn1)CC1CCCO1 (configuration not stated)	-0.7	-1.5	x	2.3	0.2
CN(C(=O)c1ccco1)c1nc(-c2ccc(F)cc2)cs1	3.6	-0.5	5.2*	7.9	2.4
COc1cc(OC)cc(C(=O)NCCN2C(=O)C3C4C=CC(C4)C3C2=O)c1 (configuration not stated)	-1.3	-1.2	x	-2.0	-0.9
CC(=O)c1cccc(NC(=O)c2cc(-c3ccco3)on2)c1	-0.9	-1.0	0.7	4.0	0.2
COC(=O)c1ccc2nc(-c3ccc(C)cc3)c(Cc3ccccc3OC)n2c1	1.0	-0.8	x	0.0	0.8
CN(C)S(=O)(=O)c1ccc2c(c1)c(=O)c(C(=O)NCCCN1CCCCCC1)cn2C	1.1	-1.6	5.2*	2.9	1.2
CCC1CCCCN1C(=O)CSc1nnc(-c2cccs2)o1 (configuration not stated)	3.2	1.0*	1.1	9.5	2.1
O=C(c1ccccc1)N1CCC2CCN(S(=O)(=O)c3ccccc3)CC21 (configuration not stated)	-2.7	-0.9	x	0.7	-0.6
CCOc1ccccc1NC(=O)c1ccc2nc[nH]c2c1	-2.0	-1.5	4.4*	0.5	-0.2
COc1ccc2c(c1)[C@@]1(OCCC=C[C@H]1C)C(=O)N2Cc1ccccc1C(F)(F)F	-2.3	-0.9	x	1.3	0.2
Cc1cccc(NNC(=S)Nc2c(C)cccc2C)c1	-1.4	-1.4	-0.8	-2.5	-0.5
